# Results with a measured potency or affinity are listed apart.
# System: Cryptococcus neoformans
# Conditions: Concentration 32 ug.mL-1; ASSAY_TEST Inhibition of Fungal Growth; detection method Resazurin; Absorption (OD600-OD570); plate type 384well; NBS; CORNING #3640
row,SMILES,Inhibition [%]
1,COC(=O)c1ccc(NC(=O)Cn2nc3ccc(S(=O)(=O)C4CCCCC4)nn3c2=O)cc1,-8.73
2,Cc1nnc2c(=O)n(CC(=O)Nc3ccc(C(C)C)cc3)c3ccccc3n12,-14.04
3,Cc1ccc(NC(=O)Cn2nc3c(N4CC(C)CC(C)C4)nccn3c2=O)c(F)c1 (centres undefined),-9.98
4,Cc1ccc(CN(c2ccc(F)cc2)S(=O)(=O)c2ccc3nnc(C)n3c2)cc1,-6.24
5,COc1ccccc1NC(=O)Cn1nc2c(Sc3ccccc3)nccn2c1=O,-4.93
6,CCCN(C)c1nccn2c(=O)n(CC(=O)Nc3cccc(Cl)c3F)nc12,-6.38
7,Cc1ccc(-n2ccn3c(SCC(=O)Nc4ccc5c(c4)OCCO5)nnc3c2=O)cc1C,-6.74
8,CC1CC(C)CN(c2nccn3c(=O)n(CC(=O)NCc4ccccc4Cl)nc23)C1 (centres undefined),-5.61
9,Cc1cccc(Sc2nccn3c(=O)n(CC(=O)Nc4ccc(Br)cc4C)nc23)c1,-17.23
10,CCc1nnc2c(=O)n(CC(=O)Nc3ccc4c(c3)OCCO4)c3ccccc3n12,-11.52
11,COC(=O)c1cccc(NC(=O)Cn2nc3c(N4CCC(C)CC4)nccn3c2=O)c1,-12.99
12,Cc1cc2nn(CC(=O)Nc3ccccc3)c(=O)n2c(Nc2ccc(C)c(F)c2)n1,-5.9
13,Cc1ccc(N(CC(=O)OC(C)(C)C)S(=O)(=O)c2ccc3nnc(C)n3c2)cc1,-16.68
14,Cc1ccc(N(Cc2ccc(F)cc2)S(=O)(=O)c2ccc3nnc(C)n3c2)cc1,-13.44
15,CC(C)c1ccc(NC(=O)Cn2nc3ccc(SCc4ccc(Cl)cc4)nn3c2=O)cc1,-27.26
16,O=C(CSc1nnc2c(=O)n(-c3ccccc3)ccn12)Nc1ccc(Br)cc1F,-12.46
17,COc1cccc(CNC(=O)CSc2nnc3c4cc(-c5ccc(C)cc5)nn4ccn23)c1,-12.58
18,O=C(Cn1nc2ccc(Sc3ccccc3)nn2c1=O)Nc1ccc(Cl)cc1,-7.55
19,CC(=O)Nc1ccc(NC(=O)CSc2nc3ccccc3n3cnnc23)cc1,-15.75
20,CCOc1ccc(-n2ccn3c(SCC(=O)Nc4ccc(C)cc4Cl)nnc3c2=O)cc1,-6.58

row,SMILES,Inhibition [%]
1,COc1cccc(Oc2nccn3c(=O)n(CC(=O)Nc4ccc(OC)c(OC)c4)nc23)c1,-6.14
2,CCc1ccc(N(Cc2ccccc2Cl)S(=O)(=O)c2cccn3c(C)nnc23)cc1,-4.25
3,Cc1ccc(-c2ccc3nn(CC(=O)Nc4ccc(Br)cc4F)c(=O)n3n2)cc1,-13.83
4,Cc1ccc(Oc2nccn3c(=O)n(CC(=O)Nc4cc(F)ccc4F)nc23)cc1,-11.42
5,CC(C)c1nnc2c(=O)n(CC(=O)Nc3cccc(Cl)c3)c3ccccc3n12,-36.03
6,O=c1n(Cc2nc(-c3ccc(OC(F)(F)F)cc3)no2)nc2ccc(-c3ccccc3)nn12,-17.12
7,COc1cccc(-c2noc(Cn3nc4ccc(-c5ccc(C)c(C)c5)nn4c3=O)n2)c1OC,-10.63
8,O=C(Cn1nc2c3sc(N4CCCC4)nc3ncn2c1=O)Nc1cccc(Br)c1,-10.95
9,O=c1c2sccc2n2c(=O)n(Cc3ccc(Br)cc3)nc2n1Cc1cccs1,-28.37
10,CCC(C)NC(=O)Cn1nc2n(CCC(C)C)c(=O)c3sccc3n2c1=O (centres undefined),-17.2
11,Cc1cc(C)cc(N(Cc2cc(F)cc(F)c2)S(=O)(=O)c2cccn3c(C)nnc23)c1,-11.73
12,Cc1cc(C)c(NC(=O)CSc2nc3ccccc3n3c(C)nnc23)c(C)c1,-7.76
13,O=C(Cn1nc2c(Sc3ccccc3)nccn2c1=O)Nc1cc(F)ccc1F,-12.37
14,COc1ccccc1NC(=O)Cn1nc2c(Oc3ccc(Cl)cc3)nccn2c1=O,-8.59
15,COc1cccc(-n2ccn3c(SCC(=O)Nc4ccc(F)cc4F)nnc3c2=O)c1,-12.76
16,COc1ccc(NC(=O)Cn2nc3c4cc(-c5ccc(C)cc5)nn4ccn3c2=O)c(OC)c1,-29.92
17,COc1ccc(NC(=O)CSc2nc3ccccc3n3c(C(C)C)nnc23)c(OC)c1,-21.27
18,CCc1ccccc1Sc1nccn2c(=O)n(CC(=O)N3CCN(c4ccccc4)CC3)nc12,-19.52
19,CCOc1ccc(N(Cc2ccc(F)cc2)S(=O)(=O)c2ccc3nncn3c2)cc1,-3.72

# Reference: ChEMBL document CHEMBL4513146, “CO-ADD screening of Karazin Kharkiv National University (Ukraine) compounds”
